Data taken from PubChem BioAssay (Tox21).
Inconclusive results are not listed. Calls of active or inactive are those of the source. Unless noted, calls follow the shape of the dose curve; as a rule, active = well fitted curve in the direction sought with a large enough effect in the repeat runs; inconclusive = weak or mixed curves; inactive = no such curve, though single readings can be large; an effect the other way counts as inactive or inconclusive.

What was measured:
[1] = qHTS assay to identify small molecule agonists of the peroxisome proliferator-activated receptor delta (PPARd) signaling pathway - cell viability counter screen (AID 743211); also: nearly all actives have a fitted effect of over 55% in size
In short: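 Viability of GeneBLAzer PPARd UAS-bla HEK293H cells was assessed after 17 h compound incubation at 37C, using CellTiter-Glo reagent added after the reporter read and luminescence recorded 30 min later.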

[2] = biological target: Peroxisome proliferator-activated receptor delta (Homo sapiens) (UniProt Q03181); assay: qHTS assay to identify small molecule agonists of the peroxisome proliferator-activated receptor delta (PPARd) signaling pathway (AID 743212; calls by dose curve)
Peroxisome proliferator-activated receptor delta (Homo sapiens), sequence (Q03181 whole entry, looked up): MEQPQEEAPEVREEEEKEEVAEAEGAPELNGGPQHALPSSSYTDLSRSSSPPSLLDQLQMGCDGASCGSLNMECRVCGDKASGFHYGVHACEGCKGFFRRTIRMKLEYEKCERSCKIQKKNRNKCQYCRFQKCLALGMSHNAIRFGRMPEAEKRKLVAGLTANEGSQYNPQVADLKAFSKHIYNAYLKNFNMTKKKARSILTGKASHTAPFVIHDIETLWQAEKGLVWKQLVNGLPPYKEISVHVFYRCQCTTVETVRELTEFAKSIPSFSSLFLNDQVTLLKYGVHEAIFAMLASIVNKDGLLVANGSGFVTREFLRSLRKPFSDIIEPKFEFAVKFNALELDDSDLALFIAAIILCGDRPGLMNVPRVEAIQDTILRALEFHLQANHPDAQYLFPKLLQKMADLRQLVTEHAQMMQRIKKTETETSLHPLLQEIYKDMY
In short: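 Cells expressing a UAS-driven beta-lactamase reporter (PPARd-bla HEK293H) were given test compounds after a 5 h settle and kept at 37 C. Reporter activity was then measured as FRET fluorescence using LiveBLAzer B/G substrate.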

[3] = qHTS assay to identify small molecule antagonists of the peroxisome proliferator-activated receptor delta (PPARd) signaling pathway - cell viability counter screen (AID 743213); also: nearly all actives have a fitted effect of over 50% in size
In short: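 CellTiter-Glo was added to PPARd-bla HEK293H wells following 17 h compound treatment in the presence of 300 nM L165041. Luminescence was recorded after 30 min at room temperature.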

[4] = biological target: Peroxisome proliferator-activated receptor delta (Homo sapiens) (UniProt Q03181); assay: qHTS assay to identify small molecule antagonists of the peroxisome proliferator-activated receptor delta (PPARd) signaling pathway (AID 743215; active = well fitted inhibition curve with a large enough effect in the signal ratio in the repeat runs, not every such curve was filed as active; the % refers to the signal ratio;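 also: cells stimulated with agonist L165041 at 300 nM final during compound exposure; series mostly up to about 62 µM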)
In short: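 Plated HEK293H PPARd-bla cells rested 5 h at 37 C and 5% CO2. Compound, then agonist L165041 at 300 nM final, was added; 17 h at 37 C followed. Substrate loading, 2 h room temperature, fluorescence measured.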

[5] = qHTS assay to identify small molecule agonists of the farnesoid-X-receptor (FXR) signaling pathway - cell viability counter screen (AID 743218); also: nearly all actives have a fitted effect of over 45% in size
In short: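 Viability of FXR-bla HEK 293T cells is measured by ATP-based CellTiter-Glo luminescence following 16 h compound treatment at 37 C and a prior 2 h room-temperature beta-lactamase substrate step.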

[6] = qHTS assay to identify small molecule antagonists of the farnesoid-X-receptor (FXR) signaling pathway - cell viability counter screen (AID 743221; active = well fitted cell-killing curve with a large enough effect in the repeat runs, not every such curve was filed as active; also: nearly all actives have a fitted effect of over 50% in size)
In short: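 Quantitative HTS of the Tox21 10K library run in parallel with the beta-lactamase reporter read. HEK 293T cells carrying a UAS-driven bla reporter got compound and 50 uM CDCA (final) for 16 h; ATP-based luminescence followed.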

[7] = biological target: Vitamin D3 receptor (Homo sapiens) (UniProt P11473); assay: qHTS assay to identify small molecule agonists of the vitamin D receptor (VDR) signaling pathway (AID 743222; calls by dose curve)
Vitamin D3 receptor (Homo sapiens), sequence (P11473 whole entry, looked up): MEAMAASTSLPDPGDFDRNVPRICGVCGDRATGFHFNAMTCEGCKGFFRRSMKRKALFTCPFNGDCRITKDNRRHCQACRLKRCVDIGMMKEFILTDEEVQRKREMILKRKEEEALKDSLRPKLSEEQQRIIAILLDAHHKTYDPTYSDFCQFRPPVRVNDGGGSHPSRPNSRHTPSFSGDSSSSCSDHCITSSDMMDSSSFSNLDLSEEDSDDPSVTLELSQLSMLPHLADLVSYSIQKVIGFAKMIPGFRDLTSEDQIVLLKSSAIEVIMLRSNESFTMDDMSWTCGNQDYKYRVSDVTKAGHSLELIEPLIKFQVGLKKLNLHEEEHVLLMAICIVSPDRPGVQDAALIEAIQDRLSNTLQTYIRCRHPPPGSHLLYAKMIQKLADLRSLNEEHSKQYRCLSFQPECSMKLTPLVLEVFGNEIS
In short: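 Fluorescence from cleaved LiveBLAzer B/G FRET substrate served as readout. VDR-bla cells had been treated 16 h at 37C with test compounds in DMSO, following a 4 h settling period, and substrate was loaded for 2 h at RT.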

[8] = biological target: Vitamin D3 receptor (Homo sapiens) (UniProt P11473); assay: qHTS assay to identify small molecule antagonists of the vitamin D receptor (VDR) signaling pathway (AID 743223; active = well fitted inhibition curve with a large enough effect in the signal ratio in the repeat runs, not every such curve was filed as active; the % refers to the signal ratio)
In short: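 Fluorescence from LiveBLAzer B/G FRET substrate, read after 2 h at room temperature, reflects beta-lactamase reporter activity in VDR-bla cells treated 16 h at 37C with compounds and agonist 1alpha,25-dihydroxyvitamin D3 (3 nM final).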

[9] = biological target: Bile acid receptor (Homo sapiens) (UniProt Q96RI1); assay: qHTS assay to identify small molecule agonists of the farnesoid-X-receptor (FXR) signaling pathway (AID 743220; active = well fitted activation curve with a large enough effect in the signal ratio in the repeat runs, not every such curve was filed as active; the % refers to the signal ratio)
Bile acid receptor (Homo sapiens), sequence (Q96RI1 whole entry, looked up): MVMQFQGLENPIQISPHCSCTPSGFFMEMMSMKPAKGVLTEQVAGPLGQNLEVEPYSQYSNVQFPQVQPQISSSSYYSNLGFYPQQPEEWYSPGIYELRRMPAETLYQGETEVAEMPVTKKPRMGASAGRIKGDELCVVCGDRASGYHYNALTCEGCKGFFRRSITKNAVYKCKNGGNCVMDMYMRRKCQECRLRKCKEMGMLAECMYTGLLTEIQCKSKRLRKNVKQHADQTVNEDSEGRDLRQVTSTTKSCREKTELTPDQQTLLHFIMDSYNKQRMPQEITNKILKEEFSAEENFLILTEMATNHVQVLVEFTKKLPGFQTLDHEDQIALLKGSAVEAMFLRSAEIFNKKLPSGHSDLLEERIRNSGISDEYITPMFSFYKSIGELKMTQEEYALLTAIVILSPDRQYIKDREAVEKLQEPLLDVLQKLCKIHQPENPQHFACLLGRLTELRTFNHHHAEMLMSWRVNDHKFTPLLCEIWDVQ
In short: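 FXR-UAS-bla HEK 293T cells carrying a UAS-driven beta-lactamase reporter were plated for 5 h at 37C/5% CO2, then exposed to DMSO-dissolved Tox21 10K compounds for 16 h at 37C. A LiveBLAzer B/G FRET substrate was loaded for 2 h at room temperature before fluorescence reading.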

[10] = biological target: Bile acid receptor (Homo sapiens) (UniProt Q96RI1); assay: qHTS assay to identify small molecule antagonists of the farnesoid-X-receptor (FXR) signaling pathway (AID 743217; active = well fitted inhibition curve with a large enough effect in the signal ratio in the repeat runs, not every such curve was filed as active; the % refers to the signal ratio)
In short: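 Screen of the Tox21 10K library in quantitative HTS format using FXR-UAS-bla HEK 293T reporter cells. Agonist chenodeoxycholic acid, 50 uM final, added with compounds; 16 h incubation at 37 °C; beta-lactamase FRET fluorescence measured.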

Measured: Potency

Cc1cc(-c2cc(C)c(N)c(C)c2)cc(C)c1N
not listed: [9] | [10]
inactive: all other assays above

CCCC1COC(Cn2cncn2)(c2ccc(Cl)cc2Cl)O1 (configuration not stated)
not listed: [10]
inactive: all other assays above

O=[N+]([O-])c1ccccc1
inactive: [1] | [2] | [3] | [4] | [5] | [6]

COC(=O)NC(=S)Nc1ccccc1NC(=S)NC(=O)OC
not listed: [10]
inactive: all other assays above

O=[N+]([O-])c1ccc([As](=O)(O)O)cc1
not listed: [9] | [10]
inactive: all other assays above

Nc1ccc(Oc2ccc(N)cc2)cc1
inactive: [1] | [2] | [3] | [4] | [5] | [6]

ClCc1cccnc1
not listed: [10]
inactive: all other assays above

CCCN(CCC)c1c([N+](=O)[O-])cc(C(F)(F)F)cc1[N+](=O)[O-]
not listed: [10]
inactive: all other assays above

CCNc1nc(NC(C)(C)C)nc(SC)n1
not listed: [10]
inactive: all other assays above

Cc1ccc(N)cc1N
not listed: [10]
inactive: all other assays above

O=S(=O)(c1ccc(Cl)cc1)c1cc(Cl)c(Cl)cc1Cl
not listed: [10]
inactive: all other assays above

C=C(C)CCl
inactive: all assays above

O=S(=O)(c1ccc(O)cc1)c1ccc(O)cc1
not listed: [10]
inactive: all other assays above

CCCCCCCCCl
not listed: [10]
inactive: all other assays above

CCC[N+](=O)[O-]
not listed: [10]
inactive: all other assays above

CC(C)C#N
inactive: [1] | [2] | [3] | [4] | [5] | [6]

OC(O)C(Cl)(Cl)Cl
not listed: [7] | [8]
inactive: all other assays above

Cc1cc(Cl)ccc1O
not listed: [10]
inactive: all other assays above

CCOP(=S)(OCC)SCCSCC
inactive: [1] | [2] | [3] | [4] | [5] | [6]

Nc1ccc(Br)cc1
not listed: [7] | [8] | [10]
inactive: all other assays above

CCCCN(CCCC)SN(C)C(=O)Oc1cccc2c1OC(C)(C)C2
not listed: [9] | [10]
inactive: all other assays above

C1CC2OC2CC1C1CO1 (configuration not stated)
not listed: [10]
inactive: all other assays above

Oc1ccccc1Cl
not listed: [9] | [10]
inactive: all other assays above

CC(C)C1(C)N=C(c2nc3ccccc3cc2C(=O)O)NC1=O (configuration not stated)
not listed: [10]
inactive: all other assays above

C[C@]12CC[C@H]3[C@@H](CC[C@@]45O[C@@H]4C(O)=C(C#N)C[C@]35C)[C@@H]1CC[C@@H]2O
not listed: [8] | [9] | [10]
inactive: all other assays above

Clc1ccc(Cl)cc1
not listed: [9] | [10]
inactive: all other assays above

COP(N)(=O)SC (configuration not stated)
not listed: [10]
inactive: all other assays above
